Results filed as inconclusive are left out. Calls of active or inactive are those of the source. Unless noted, calls follow the shape of the full dose curve.
Tests used:
[1] = Nuclear factor erythroid 2-related factor 2/antioxidant responsive element (Nrf2/ARE) small molecule agonists: qHTS cell viability counter screen in human keratinocytes (AID 1919968; active = well fitted curve in the direction sought with a large enough effect in the repeat runs; an effect the other way counts as inactive or inconclusive; also: nearly all actives have a fitted effect of over 55% in size; also: potency is read from the fitted curve at half-maximal effect)
How it was run: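 Cells of the KeratinoSens line were plated at 1,500 per well and left for 5 h before compound transfer from DMSO stocks. After a 23 h incubation (37 C, 5% CO2), CellTiter-Fluor was added. Signal was taken as fluorescence intensity 1 h later.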

[2] = Nuclear factor erythroid 2-related factor 2/antioxidant responsive element (Nrf2/ARE) small molecule agonists: luciferase reporter gene qHTS assay in human keratinocytes (AID 1919969); also: nearly all actives have a fitted effect of over 35% in size; also: potency is read from the fitted curve at half-maximal effect
[3] = target: Gonadotropin-releasing hormone receptor (Homo sapiens) (UniProt P30968); experiment: Human gonadotropin-releasing hormone receptor (GnRHR) small molecule agonists, calcium flux assay in GnRHR-HEK293 cells (AID 1920063); also: nearly all actives have a fitted effect of over 35% in size
How it was run: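 Compounds dissolved in DMSO are pin-transferred onto dye-loaded GnRHR-HEK293 cells, which were seeded 18 h before at 37 C/5% CO2. Calcium signal is read as fluorescence intensity at 1 s intervals for 3 min.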

[4] = target: KiSS-1 receptor (Homo sapiens) (UniProt Q969F8); experiment: Human kisspeptin (KISS1R) small molecule agonists, calcium flux assay in KISS1R-HEK293 cells (AID 1920064; active = well fitted curve in the direction sought with a large enough effect in the repeat runs; an effect the other way counts as inactive or inconclusive)
How it was run: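 Cell line: HEK293, stable human KISS1R. Dye loading 1 h at 37 C after 18 h culture. Read: kinetic fluorescence, 480/540 nm, 3 min at 1 s intervals.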

[5] = G protein-coupled receptor (GPCR) small molecule agonists, calcium flux assay: HEK293 wild type cell line counter screen (AID 1920065)
How it was run: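 Tox21 10K compounds, 15 concentrations each in triplicate, pin-transferred in DMSO onto dye-loaded cells; kinetic read at 480/540 nm for 3 min, 1 s intervals.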

[6] = p53 small molecule agonists, cell-based qHTS assay with rat liver microsomes (AID 1963578)
How it was run: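 Metabolic activation is supplied by rat liver microsomes with NADPH (each 0.5 mg/mL final). p53RE-bla cells incubate with compound 16 h at 37 C; reporter activity is measured by LiveBLAzer fluorescence.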

[7] = p53 small molecule agonists, cell-based qHTS assay with rat liver microsomes: qHTS cell viability counter screen (AID 1963580); also: nearly all actives have a fitted effect of over 45% in size
How it was run: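 Luminescent ATP readout (CellTiter-Glo, 30 min at room temperature) reports viability of p53RE-bla HCT-116 cells after 16 h at 37 C with test compounds under metabolic activation by rat liver microsomes and NADPH at 0.5 mg/mL final each.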

[8] = p53 small molecule agonists, cell-based qHTS assay: qHTS cell viability counter screen (AID 1963581); also: nearly all actives have a fitted effect of over 45% in size; also: potency is read from the fitted curve at half-maximal effect
How it was run: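 ATP content measured by luminescence in HCT-116 p53RE-bla cells treated 16 h at 37 C, same wells as the reporter screen.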

[9] = p53 small molecule agonists, cell-based qHTS assay (AID 1963582; active = well fitted activation curve with a large enough effect in the signal ratio in the repeat runs, not every such curve was filed as active; the % refers to the signal ratio)
How it was run: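 16 h compound exposure (37 C) of p53 response element–bla cells, preceded by 5 h recovery at 37 C/5% CO2; read-out via LiveBLAzer B/G FRET substrate, 2 h RT, fluorescence intensity.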

[10] = target: Muscarinic acetylcholine receptor M1 (Homo sapiens) (UniProt P11229); experiment: Cholinergic receptor muscarinic 1 (CHRM1) small molecule agonists, cell-based qHTS assay (AID 1963589); also: nearly all actives have a fitted effect of over 35% in size
How it was run: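 Homogeneous fluorescence calcium flux, agonist mode. Human M1-expressing CHO cells; compound dosed at 15 concentrations, three independent runs; signal sampled every 1 sec.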

[11] = cAMP Responsive Elements (CRE) small molecule antagonists, cell-based qHTS assay (AID 1963591; active = well fitted inhibition curve with a large enough effect in the signal ratio in the repeat runs, not every such curve was filed as active; the % refers to the signal ratio)
How it was run: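 First, CRE-bla HEK293T cells settled 18 h at 37 C. Next, compound and 0.25 uM final NKH477 were applied for 3 h. Last, LiveBLAzer B/G substrate was loaded for 2 h at room temperature.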

[12] = target: Beta-2 adrenergic receptor (Homo sapiens) (UniProt P07550); experiment: Adrenergic beta2 receptor (ADRB2) small molecule antagonists, cell-based qHTS assay (AID 1963592); also: series mostly up to about 92 µM; nearly all actives have a fitted effect of over 50% in size
How it was run: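 Assay format: CHO-ADRB2 cells, 18-20hr seeding at 37C/5% CO2, then compound plus 1nM isoproterenol agonist mix for 0.5hr RT. Homogeneous time-resolved fluorescence cAMP detection after 1hr, expressed as 665/615 nm ratio.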

[13] = target: D(2) dopamine receptor (Homo sapiens) (UniProt P14416); experiment: Dopamine D2 receptor (DRD2) small molecule agonists, cell-based qHTS assay (AID 1963594); also: nearly all actives have a fitted effect of over 35% in size
How it was run: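 HEK293 cells stably expressing DRD2 were cultured 24 h at 37 C, then given Ro20-1724 (0.1 mM final) and compounds for 10 min at room temperature. NKH477 (200nM) was then added for 30 min. cAMP was read by HTRF.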

[14] = target: D(2) dopamine receptor (Homo sapiens) (UniProt P14416); experiment: Dopamine D2 receptor (DRD2) small molecule antagonists, cell-based qHTS assay (AID 1963595; active = well fitted inhibition curve with a large enough effect in the signal ratio in the repeat runs, with a control signal flat; the % refers to the signal ratio; also: potency is read from the fitted curve at half-maximal effect)
How it was run: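 DRD2-HEK293; 0.1 mM Ro20-1724; cpd 10 min RT; NKH477 200 nM + quinpirole 12 nM, 30 min RT; HTRF cAMP (cAMP-d2/anti-cAMP cryptate), 665/620 nm ratio after 1 h.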

[15] = p53 small molecule agonists, cell-based qHTS assay with human liver microsomes: qHTS cell viability counter screen (AID 1963579); also: nearly all actives have a fitted effect of over 45% in size
How it was run: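 After the 460/530 nm beta-lactamase read, CellTiter-Glo was added to the same wells and luminescence measured after 30 min at room temperature, giving viability of p53RE-bla cells treated 16 h with compounds plus microsomes and NADPH.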

[16] = target: 5-hydroxytryptamine receptor 2A (Homo sapiens) (UniProt P28223); experiment: 5-hydroxytryptamine receptor 2A (HTR2A) small molecule antagonists, cell-based qHTS assay (AID 1963586); also: nearly all actives have a fitted effect of over 45% in size
How it was run: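 CHO cells stably expressing human HTR2A were plated for 18 h at 37 C, then loaded with calcium dye for 1 h. Compounds were preincubated 5 min at room temperature before DOI (4 nM solution) was added. Kinetic fluorescence was read for 3 min.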

[17] = target: 5-hydroxytryptamine receptor 2A (Homo sapiens) (UniProt P28223); experiment: 5-hydroxytryptamine receptor 2A (HTR2A) small molecule agonists, cell-based qHTS assay (AID 1963587); also: nearly all actives have a fitted effect of over 30% in size
How it was run: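 HTR2A-CHO cells, plated 18 h at 37 C/5% CO2, dye-loaded 1 h at 37 C; compounds in DMSO added by pin tool (agonist mode). Intracellular calcium flux read as kinetic fluorescence on FDSS over 2 min at 1 s intervals.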

[18] = target: Muscarinic acetylcholine receptor M1 (Homo sapiens) (UniProt P11229); experiment: Cholinergic receptor muscarinic 1 (CHRM1) small molecule antagonists, cell-based qHTS assay (AID 1963588); also: nearly all actives have a fitted effect of over 40% in size
How it was run: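 Compounds were tested at 15 concentrations in three independent runs. Dye-loaded CHRM1-CHO cells were exposed 5 min at room temperature before stimulation by acetylcholine added at 50nM. Intracellular calcium was read kinetically on FDSS for 3 min.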

[19] = cAMP Responsive Elements (CRE) small molecule agonists, cell-based qHTS assay (AID 1963590)
How it was run: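 HEK 293T cells stably bearing CRE-bla were plated at 2,000 cells per well and rested 18 h. Compounds, positive controls or DMSO were added for 3 h at 37 C. LiveBLAzer B/G substrate was then loaded for 2 h at room temperature.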
% is scaled to controls: 0 for no effect and ±100 for the full control effect.

Chain of KiSS-1 receptor (Homo sapiens) (Q969F8 whole entry, looked up): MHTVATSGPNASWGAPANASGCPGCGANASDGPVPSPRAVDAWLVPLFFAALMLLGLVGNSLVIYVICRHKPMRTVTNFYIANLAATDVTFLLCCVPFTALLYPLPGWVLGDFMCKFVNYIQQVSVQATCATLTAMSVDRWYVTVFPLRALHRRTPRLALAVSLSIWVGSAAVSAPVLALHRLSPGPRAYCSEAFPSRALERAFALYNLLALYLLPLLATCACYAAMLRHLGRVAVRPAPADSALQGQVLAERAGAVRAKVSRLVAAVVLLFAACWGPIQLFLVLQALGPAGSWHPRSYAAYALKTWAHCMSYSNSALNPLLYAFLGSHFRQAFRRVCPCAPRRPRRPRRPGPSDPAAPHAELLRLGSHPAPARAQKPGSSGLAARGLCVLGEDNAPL
Chain of 5-hydroxytryptamine receptor 2A (Homo sapiens) (P28223 whole entry, looked up): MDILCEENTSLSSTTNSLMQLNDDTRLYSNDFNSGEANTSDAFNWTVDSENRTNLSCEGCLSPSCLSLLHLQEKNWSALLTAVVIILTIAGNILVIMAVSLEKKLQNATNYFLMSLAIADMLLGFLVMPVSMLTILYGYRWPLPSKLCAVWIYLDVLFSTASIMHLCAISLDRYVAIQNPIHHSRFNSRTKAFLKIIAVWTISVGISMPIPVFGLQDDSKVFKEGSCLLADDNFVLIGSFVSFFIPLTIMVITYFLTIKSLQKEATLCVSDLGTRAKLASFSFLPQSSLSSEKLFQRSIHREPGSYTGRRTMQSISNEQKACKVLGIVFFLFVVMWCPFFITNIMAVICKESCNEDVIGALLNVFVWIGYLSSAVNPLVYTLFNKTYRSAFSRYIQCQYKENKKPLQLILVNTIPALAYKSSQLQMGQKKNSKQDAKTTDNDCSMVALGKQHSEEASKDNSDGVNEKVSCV
Chain of Beta-2 adrenergic receptor (Homo sapiens) (P07550 whole entry, looked up): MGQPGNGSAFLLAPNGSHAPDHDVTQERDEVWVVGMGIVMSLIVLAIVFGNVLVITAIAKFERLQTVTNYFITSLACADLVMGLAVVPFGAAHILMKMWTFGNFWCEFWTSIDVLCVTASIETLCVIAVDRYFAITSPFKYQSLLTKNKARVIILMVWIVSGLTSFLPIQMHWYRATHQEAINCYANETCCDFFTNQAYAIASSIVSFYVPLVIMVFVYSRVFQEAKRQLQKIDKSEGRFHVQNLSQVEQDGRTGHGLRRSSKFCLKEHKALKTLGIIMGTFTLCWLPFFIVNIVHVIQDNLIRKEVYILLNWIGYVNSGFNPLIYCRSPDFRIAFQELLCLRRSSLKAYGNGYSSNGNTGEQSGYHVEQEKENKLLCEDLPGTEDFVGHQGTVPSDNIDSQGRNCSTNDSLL
Chain of Gonadotropin-releasing hormone receptor (Homo sapiens) (P30968 whole entry, looked up): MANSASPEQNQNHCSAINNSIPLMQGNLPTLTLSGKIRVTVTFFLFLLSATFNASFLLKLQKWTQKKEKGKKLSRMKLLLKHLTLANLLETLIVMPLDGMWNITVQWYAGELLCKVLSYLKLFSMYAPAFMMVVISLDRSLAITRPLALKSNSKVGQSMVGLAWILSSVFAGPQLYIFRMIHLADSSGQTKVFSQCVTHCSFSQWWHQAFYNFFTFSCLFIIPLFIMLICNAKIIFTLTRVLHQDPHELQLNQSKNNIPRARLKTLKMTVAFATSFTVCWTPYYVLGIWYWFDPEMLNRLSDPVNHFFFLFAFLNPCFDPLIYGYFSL
Chain of D(2) dopamine receptor (Homo sapiens) (P14416 whole entry, looked up): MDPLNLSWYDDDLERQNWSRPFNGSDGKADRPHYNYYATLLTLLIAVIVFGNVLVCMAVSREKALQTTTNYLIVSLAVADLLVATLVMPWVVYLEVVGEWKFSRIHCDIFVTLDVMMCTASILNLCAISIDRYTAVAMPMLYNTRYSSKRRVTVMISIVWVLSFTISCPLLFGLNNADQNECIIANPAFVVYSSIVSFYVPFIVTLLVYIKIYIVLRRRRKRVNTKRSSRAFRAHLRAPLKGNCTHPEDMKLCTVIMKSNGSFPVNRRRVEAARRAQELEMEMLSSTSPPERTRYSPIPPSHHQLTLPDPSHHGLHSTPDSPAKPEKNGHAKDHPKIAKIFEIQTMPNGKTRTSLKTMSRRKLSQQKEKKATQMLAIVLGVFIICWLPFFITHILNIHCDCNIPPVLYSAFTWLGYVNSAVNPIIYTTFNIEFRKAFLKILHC
Chain of Muscarinic acetylcholine receptor M1 (Homo sapiens) (P11229 whole entry, looked up): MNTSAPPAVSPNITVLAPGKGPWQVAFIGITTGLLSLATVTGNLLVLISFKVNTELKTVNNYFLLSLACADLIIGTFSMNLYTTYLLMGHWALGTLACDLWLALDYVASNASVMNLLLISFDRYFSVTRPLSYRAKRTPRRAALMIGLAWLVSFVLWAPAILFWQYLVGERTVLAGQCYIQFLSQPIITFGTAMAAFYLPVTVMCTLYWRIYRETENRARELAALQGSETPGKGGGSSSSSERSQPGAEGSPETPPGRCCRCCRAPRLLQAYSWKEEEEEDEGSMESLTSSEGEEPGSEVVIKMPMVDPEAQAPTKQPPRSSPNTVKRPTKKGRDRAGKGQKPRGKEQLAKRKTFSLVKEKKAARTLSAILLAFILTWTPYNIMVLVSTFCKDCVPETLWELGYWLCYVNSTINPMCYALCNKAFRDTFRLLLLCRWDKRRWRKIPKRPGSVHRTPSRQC

COc1ccc2[nH]c(S(=O)Cc3ncc(C)c(OC)c3C)nc2n1 (configuration not stated)
inactive: Potency [1] | Potency [3] | outcome [4] | outcome [5] | Potency [6] | Potency [7] | Potency [8] | Potency [9] | Potency [10] | Potency [11] | Potency [12] | Potency [13] | Potency [14]
active: Potency [2] 21.1 µM

CCCCCCC/C=C/C=O
inactive: Potency [1] | Potency [2] | Potency [3] | outcome [4] | outcome [5] | Potency [6] | Potency [15] | Potency [7] | Potency [16] | Potency [17] | Potency [18] | Potency [10] | Potency [11] | Potency [12] | Potency [13] | Potency [14]

CC(C)Cc1nccs1
inactive: Potency [1] | Potency [2] | Potency [3] | outcome [4] | outcome [5] | Potency [6] | Potency [15] | Potency [7] | Potency [16] | Potency [17] | Potency [18] | Potency [10] | Potency [11] | Potency [12] | Potency [13] | Potency [14]

COc1cc(C(=O)NS(=O)(=O)c2ccccc2C)ccc1Cc1cn(C)c2ccc(NC(=O)OC3CCCC3)cc12
inactive: Potency [1] | Potency [2] | Potency [3] | outcome [4] | outcome [5] | Potency [6] | Potency [15] | Potency [7] | Potency [9] | Potency [12] | Potency [13] | Potency [14]

CCCCCCCCCCCCCC=O
inactive: activity change, negative = cytotoxicity [1] -1.13% [at 8.39 µM] | activity, positive = activation [2] 0.0623% [at 8.39 µM] | activity change [3] -0.408% [at 5.22 µM, stronger effect = higher value] | activation [4] 0.0205% [at 6.97 µM] | activation [5] 0.0655% [at 5.23 µM] | activation [6] -2.08% [at 5.99 µM] | activity change, negative = cytotoxicity [15] -3.87% [at 5.99 µM] | activity change, negative = cytotoxicity [8] -2.03% [at 5.99 µM] | activation [9] 5.85% [at 5.99 µM] | activation [17] -1.86% [at 7.02 µM] | activity, negative = inhibition [18] 4.29% [at 5.58 µM] | activation [10] 0.649% [at 6.97 µM] | activation [19] -0.0207% [at 8.39 µM] | activity change, negative = inhibition [11] 0.604% [at 8.39 µM] | activity change, negative = inhibition [12] 0.833% [at 8.39 µM] | activity change, negative = inhibition [14] 7.61% [at 8.38 µM]

CCOC(=O)O[C@H](C)OC(=O)c1ccc2c(c1)cc(C(=O)NC1CCN(C(C)C)CC1)n2Cc1cc(-c2ccc(Cl)s2)on1
inactive: Potency [2] | Potency [3] | outcome [4] | outcome [5] | Potency [6] | Potency [16] | Potency [17] | Potency [10]
active: Potency [1] 11.4 µM | Potency [8] 38.1 µM | Potency [14] 50.9 µM

Cc1ccc2sc3cccc(C)c3c2c1
inactive: Potency [1] | Potency [2] | Potency [3] | outcome [4] | outcome [5] | Potency [6] | Potency [15] | Potency [7] | Potency [9] | Potency [16] | Potency [17] | Potency [18] | Potency [10] | Potency [19] | Potency [12] | Potency [13] | Potency [14]

— PubChem BioAssay (Tox21)
